Assay outcomes as filed in PubChem.
JMJD2A Tudor inh: JMJD2A Tudor domain (human) inhibition | O75164 | AlphaScreen JMJD2A-Tudor / H3K4me3 peptide binding | Potency, µM (titrated, usually from 114 µM), without a hit: top-dose activity change, negative = inhibition, hits mostly inhibitors | 390,000 tested, 4.4% active | AID 504339; note: potency is the fitted concentration of half-maximal effect; % is set by controls: 0 for no effect and ±100 for the full control effect; nearly all actives have a fitted effect of over 50% in size
PLK1 PBD inh: inhibitors of human PLK1 polo-box domain binding; Plk1 PBD binding of FITC phosphopeptide, fluorescence polarization; Potency, µM, for inactives: max response, negative = inhibition, hits mostly inhibitors; AID 720504; P53350; 360,000 tested, 2.8% active; note: potency is the fitted concentration of half-maximal effect; series mostly up to about 57 µM; % is set by controls: 0 for no effect and ±100 for the full control effect; nearly all actives have a fitted effect of over 65% in size
HP1b chromo inh: blocks HP1-beta chromodomain binding to methylated histone tails; Potency, µM (top dose mostly 114 µM), for inactives: at the highest dose activity change, negative = inhibition, actives largely listed as inhibitors; AlphaScreen HP1-beta / biotin-H3K9me3 peptide binding; P83916; 390,000 tested, 0.56% active; note: potency is the fitted concentration of half-maximal effect; nearly all actives have a fitted effect of over 70% in size
Target sequence (P83916 whole entry, looked up): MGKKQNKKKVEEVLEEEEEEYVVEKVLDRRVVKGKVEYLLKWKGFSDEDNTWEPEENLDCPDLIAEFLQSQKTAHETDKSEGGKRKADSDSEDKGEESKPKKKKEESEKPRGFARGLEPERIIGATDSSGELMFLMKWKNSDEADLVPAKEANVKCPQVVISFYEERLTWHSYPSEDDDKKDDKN
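HP1-beta protein (50 nM final) preincubated 30 min at room temperature with biotinylated H3(1-18)K9me3 peptide (50 nM) in PBS pH 7.4, 0.01% Tween-20, then compound added for 30 min. AlphaScreen streptavidin donor/nickel chelate acceptor beads (10 ug/mL final), 30 min dark, luminescence read.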
G9a block: inhibitors of human histone lysine methyltransferase G9a; G9a H3K9 monomethylation, AlphaScreen, 2 h; Potency, µM (highest dose often 102 µM), without a hit: at the top dose activity, negative = inhibition, hits mostly inhibitors; 350,000 tested, 8.8% active; AID 504332; note: potency is the fitted concentration of half-maximal effect; % is set by controls: 0 for no effect and ±100 for the full control effect; nearly all actives have a fitted effect of over 75% in size
Target sequence (Q96KQ7 913-1193 limits assumed): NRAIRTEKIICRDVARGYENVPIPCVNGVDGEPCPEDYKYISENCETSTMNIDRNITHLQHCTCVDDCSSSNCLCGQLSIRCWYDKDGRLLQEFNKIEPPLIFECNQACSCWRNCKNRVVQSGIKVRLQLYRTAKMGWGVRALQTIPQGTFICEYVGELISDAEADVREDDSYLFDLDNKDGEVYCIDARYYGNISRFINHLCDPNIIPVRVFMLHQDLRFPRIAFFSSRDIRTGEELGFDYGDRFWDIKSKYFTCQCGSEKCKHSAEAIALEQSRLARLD
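AlphaScreen detection with an anti-monomethyl H3K9 antibody quantified product after a 2 h room-temperature reaction containing 500 nM biotinylated H3K9 peptide, 20 µM SAM and 20 nM enzyme, which had been preincubated 15 min with compound.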
PI5P4K alpha inh: blocks human PI5P4K alpha kinase activity. P48426. PI5P4Kalpha enzyme, ADP-Glo luminescence, 60 min; stronger effect = lower value. max response, %. 330,000 tested, 1.2% active. AID 652105; active = max response of -50% or lower; inconclusive = between -30% and -50%; inactive = -30% or higher; note: value at the top dose of about 77 µM; % is set by controls: 0 for no effect and ±100 for the full control effect
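Quantitative HTS of the MLSMR library against PI5P4Kalpha with substrate. ATP added last at 5 microM final; room temperature, 60 minutes. Remaining ATP depleted, ADP converted and read as luminescence.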
BAZ2B block: BAZ2B (human) inhibition; Q9UIF8; AlphaScreen BAZ2B-H3K14Ac peptide displacement; Potency, µM (titrated, usually from 114 µM), for inactives: at the highest dose activity change, negative = inhibition, most hits filed as inhibitors; 360,000 tested, 4.4% active; AID 504333; note: potency is the fitted concentration of half-maximal effect; % is set by controls: 0 for no effect and ±100 for the full control effect; nearly all actives have a fitted effect of over 60% in size
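BAZ2B 50 nM plus b-H3(5-23)K14Ac 50 nM, PBS pH 7.4/0.01% Tween-20, 30 min RT; compound added (max 110 uM), 30 min RT; streptavidin donor/Ni-chelate acceptor beads 10 ug/mL final, 20 min dark; AlphaScreen read.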
Active calls of the source: *; ? = inconclusive; · = no result given; [ ] = remark or other dose. Only some compounds are listed: those with a hit (about 12% of all), similar ones and a draw of the others. Unless noted, calls come from the whole dose curve; as a rule, active = well fitted curve in the direction sought with a large enough effect; inconclusive = small, poorly fitted or top-dose-only effect, or another doubt; inactive = no such curve, though single readings can be large; an effect the other way counts as inactive or inconclusive.

SMILES	JMJD2A Tudor inh	PLK1 PBD inh	HP1b chromo inh	G9a block	PI5P4K alpha inh	BAZ2B block
CCn1c(C)nc2cc(S(=O)(=O)N3CCCC3)ccc21	-11%[11.4 µM]	?	-2%	-22%[59 µM]	4	1%
CCN(CC)c1ccc(N=CN2CCOCC2)cc1	79µM*	-7%	?	11µM*	7	?
COc1ccc(-n2ncc3c(NCc4ccccn4)ncnc32)cc1	14µM*	-4%	11%	-27%[59 µM]	-9	?
Cc1cc(-c2ccc(F)cc2)nc2cc(C(N)=O)nn12	-27%	-18%	-2%	56µM*	?	-7%
O=C1NN(c2ccccc2)C(=O)/C1=C\c1cccc(OC(=O)c2cccs2)c1	?	1.5µM*	3%	?	?	56µM*
S=c1[nH]nc(-c2ccco2)n1-c1ccc(Br)cc1	25µM*	-16%	?	·	-10	·
COc1ccc(CCN2CC(C(=O)NC3CCCCC3)CC2=O)cc1OC (centres undefined)	2%	-8%	41%	11%[59 µM]	1	50µM*
Cc1ccc(NCC(O)C(O)C(O)CO)c(N=Nc2ccccc2)c1C (centres undefined)	?	2%	?	-45%[12.7 µM]	-3	11µM*
Cc1ccc(CCNC(=O)CN2C(=O)COc3ccc(S(=O)(=O)N4CCOCC4)cc32)cc1	-19%	-13%	49%	·	0	-12%
CC(C)NCCOc1cccc(Br)c1	4%	1%	11%	50µM*	0	?
COC(=O)CSc1nnc(-c2ccccn2)n1Cc1ccco1	-13%	4%	7%	?	-5	4%
O=C(Nc1ccccc1Sc1ccccc1)c1cnn2c1NC(=C1CC1)C=C2C(F)F	·	·	33%	·	·	·
O=C1c2oc3ccccc3c(=O)c2C(c2ccccc2)N1Cc1ccc2c(c1)OCO2 (centres undefined)	-14%	·	22%	?	·	0%
CC(C)c1ccc(NC(=S)NNC(=O)C2CC2)cc1	-15%	-5%	46%	·	0	10%
CC/C=C/[C@@H](c1ccccc1)[C@H](C)C(O)CC(=O)SC(C)(C)C (some centres undefined)	48%	·	79%	·	·	·
COc1cc(/C=N/Nc2ccc(C(F)(F)F)cn2)cc(OC)c1O	-8%	-7%	-2%	40µM*	0	-18%
Cc1cc(/C=C2/NC(=O)NC2=O)c(C)n1-c1ccc(N2CCOCC2)cc1	?	-20%	?	45µM*	1	?
Cc1ccc2nc(SCC(=O)NC3CCS(=O)(=O)C3)[nH]c2c1 (centres undefined)	-15%	-5%	31%	·	0	·
COC(=O)c1oc2ccc(Br)cc2c1NC(=O)CCN1CCOCC1	-12%	2%	19%	-21%	·	-3%
Cc1ccc(C2CC(C(F)F)n3ncc(C(=O)Nc4cnn(Cc5ccccc5C)c4)c3N2)cc1 (centres undefined)	-23%	3%	1%	45µM*	-4	8%
O=C(c1ccco1)N1CCc2ccccc21	-9%	1%	20%	-7%	3	17%
C[C@@H]1CC[C@]2(C(=O)O)CC[C@]3(C)C(=CCC4[C@@]5(C)C[C@@H](O)[C@H](O)[C@@](C)(CO)C5[C@H](O)C[C@]43C)C2[C@H]1C (some centres undefined)	·	·	·	-3%[59 µM]	·	·
Cc1ccc(C)c(N2N=C(C(=O)Nc3ccccc3N3CCCC3)CCC2=O)c1	45µM*	-7%	50µM*	50µM*	8	35µM*
COc1cc(N)c(C(=O)c2nccc3cc(OC)c(OC)cc23)cc1OC	-35%	-17%	1%	·	3	-12%
COc1cccc(C(=O)O/N=C(\N)c2ccccn2)c1	-12%	-9%	26%	-6%[59 µM]	-73*	-28%
SMILES	JMJD2A Tudor inh	PLK1 PBD inh	HP1b chromo inh	G9a block	PI5P4K alpha inh	BAZ2B block
Cn1c(/C=C/c2ccccc2[N+](=O)[O-])nc2ccccc2c1=O	-4%	-4%	11%	-5%	5	-6%
O=C(CNC(=O)c1ccc(S(=O)(=O)N2CCCCC2)cc1)N/N=C/c1ccco1	-13%	-19%	19%	-19%	-7	-21%
O=C(COC(=O)c1ccc(S(=O)(=O)N2CCCCC2)cc1)NCc1ccco1	?	-10%	?	?	-23	·
COc1cccc(CNC(=O)CNS(=O)(=O)c2ccc(Br)s2)c1	-8%	-9%	28%	30%	4	-11%
CCCNC(=O)c1ccc2c(c1)nc(C)n2-c1cccc(C)c1	-11%	-11%	5%	-10%	0	3%
c1ccc(CCc2nc3ccccc3[nH]2)cc1	-8%	-10%	40%	5%	0	1%
COC1=C(Nc2ccccc2)C(=O)C(OC)=C(Nc2ccccc2)C1=O	-17%	0%	20%[57 µM]	·	6	·
Cc1oc(-c2ccc(Cl)cc2)nc1Cn1c(=O)cc(C)c2c(C)nn(-c3ccccc3)c21	9%	·	68%	-5%[59 µM]	·	1%
CC(=O)c1cccc(NC2c3ccccc3C(=O)N2Cc2ccco2)c1 (centres undefined)	-23%	-18%	48%	-6%	1	-24%
COC(=O)c1c(NC(=S)Nc2ccc(C(=O)N3CCOCC3)cc2)sc2c1CCC2	-16%	-21%	10%	50µM*	3	-23%
[O-]C1=N/[N+](=C/c2ccc(Cl)c(Cl)c2)CC1	-20%	-9%	17%	?	-6	1%
CSCC[C@H](NC(=O)N1CCn2c1nc1ccccc12)C(=O)NCc1ccco1	45µM*	27µM*	?	79µM*	-2	?
Cc1cc(-c2cc(NC=O)c3ncc(-c4cccc(C(=O)NCCN(C)C)c4)n3c2)cc(C)c1O	·	-10%	·	·	-1	·
Cc1ccc(C(=O)Nc2nnc(Cc3ccccc3)s2)cc1	-6%	4%	46%	-9%[2.33 µM]	2	5%
Cc1cc(-c2nnco2)c(C)n1-c1ccc(F)cc1	?	3%	-15%	-5%[59 µM]	·	-32%
Cc1nn(-c2ccccc2)c(OC(=O)c2cccs2)c1S(=O)(=O)c1ccc([N+](=O)[O-])cc1	?	-11%	13%	?	·	79µM*
Cc1ccc(C(c2nnnn2C2CCCC2)N2c3ccccc3CC2C)cc1 (centres undefined)	-17%	0%	26%	71µM*	2	-11%
COc1ccc2nc(SCC(=O)C(C)(C)C)[nH]c2c1	-15%	0%	19%	56µM*	-6	-11%
Cc1ccc(NC(=O)CSc2nc3ccc(Nc4nc(N5CCOCC5)nc(N5CCOCC5)n4)cc3s2)cc1	-18%	-5%	17%	35µM*	-6	-20%
COc1ccc(NC(=O)C2CCN(S(C)(=O)=O)CC2)c(OC)c1	-14%	-5%	38%	89µM*	-1	-12%
COc1ccc(C2=Nn3c(nnc3-c3cccc(OC)c3OC)SC2)cc1OC	-3%	·	·	·	·	·
CNCCOc1ccccc1C(C)(C)C	3.2µM*	-9%	-44%	13µM*	·	?
